Compound activity (PubChem BioAssay)
Rows were chosen to be rich in hits. Some 1.4% of all compounds tested hit in one or more screens of this group.
GALR2 antag – GALR2 antagonists in receptor-expressing cells, primary screen | antagonist mode | inhibition, % at 4 µM | 0.39% of 140,000 active | AID 828, 2007; in the data active means inhibition above about 27%;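 further: cells stimulated with galanin 1-16 at roughly its EC80; 0% = agonist challenge control and 100% = basal control without agonist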
S1P2 blocker – human S1P2 receptor antagonists, primary screen, cell-based. inhibition, % at 5 µM. Sphingosine 1-phosphate receptor 2 (Homo sapiens), O95136. AID 736, 2007. 0.21% of 97,000 active. cell-based S1P2 antagonist assay, inhibition at 5 uM; in the data active means inhibition above about 45%;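 further: CRE beta-lactamase reporter cells expressing human S1P2 stimulated with S1P; 0% = agonist at EC80 alone and 100% = agonist plus reference antagonist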
MT1-MMP txn act – MT1-MMP promoter reporter activation – cell-based, luciferase luminescence, primary screen; HT1080 MT1-MMP promoter luciferase reporter, overnight; active compounds read high; activation factor at 10 µM; 0.16% of 86,000 active; AID 750, 2007;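 active means activation factor of at least 2 for MT1-MMP transcription at 10 µM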
GALR2 ag – GALR2 receptor agonists, primary screen, cell-based; Galanin receptor type 2 (Homo sapiens), O43603; GALR2-expressing cells, agonist activation read-out; activation, % (test concentration not listed); 0.48% of 140,000 active; AID 803, 2007; in the data active means activation above about 5%, passing the limit was not always enough;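 further: 0% = vehicle buffer wells and 100% = reference agonist at full effect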
S1P2 agonist – S1P2 receptor agonists, primary screen, cell-based | Sphingosine 1-phosphate receptor 2 (Homo sapiens), O95136 | 0.46% of 97,000 active | S1P2-expressing cell line, agonist reporter read-out | activation, % at 4.5 µM; in the data active means activation above about 16%;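 further: 0% = vehicle low control and 100% = maximal reference agonist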
Smad3 FoxH1 inh – Smad3/FoxH1 peptide binding inhibitors, primary screen, biochemical, TR-FRET; Mothers against decapentaplegic homolog 3 (Homo sapiens), P84022; TR-FRET Smad3/Dy647-FoxH1 peptide binding, europium anti-His; inhibition, % at 25 µM; 0.29% of 88,000 active; AID 630, 2007;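 active means compounds that reduce the energy-transfer binding signal between the protein and its labelled peptide by more than half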;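 further: 0% = Smad3 plus labelled peptide maximal FRET and 100% = peptide-only background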
Target sequence (P84022 whole entry, looked up): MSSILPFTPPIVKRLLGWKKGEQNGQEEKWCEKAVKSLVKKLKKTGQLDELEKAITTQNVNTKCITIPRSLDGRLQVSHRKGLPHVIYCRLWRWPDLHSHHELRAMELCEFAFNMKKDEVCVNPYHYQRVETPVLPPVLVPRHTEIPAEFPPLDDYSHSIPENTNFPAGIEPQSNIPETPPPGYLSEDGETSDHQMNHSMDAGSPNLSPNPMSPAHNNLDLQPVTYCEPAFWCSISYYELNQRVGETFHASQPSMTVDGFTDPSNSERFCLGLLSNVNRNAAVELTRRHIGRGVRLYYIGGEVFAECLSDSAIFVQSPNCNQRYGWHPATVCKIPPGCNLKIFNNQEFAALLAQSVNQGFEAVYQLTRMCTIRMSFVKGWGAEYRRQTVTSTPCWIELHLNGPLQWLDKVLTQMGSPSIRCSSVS
* = called active by the depositor; [ ] = another dose, or the depositor's remark.

For COc1ccc(OC)c(C2=Nn3c(nnc3C3CCCCC3)SC2)c1 the results were GALR2 antag -10.7, S1P2 blocker -34.6, MT1-MMP txn act 1.1, GALR2 ag -1.1, S1P2 agonist 1.5 and Smad3 FoxH1 inh -2.4.
Screening COc1ccc(/C=C/C(=O)NCCCc2ccccc2)cc1OC returned GALR2 antag 9.7 and GALR2 ag 0.8.
Screening N#C/C(=N\Nc1ccccc1F)C(=N)N1CCCCC1 returned GALR2 antag 24.4, S1P2 blocker 3.5, MT1-MMP txn act 2*, GALR2 ag -2.0, S1P2 agonist -5.5 and Smad3 FoxH1 inh -1.3.
For COc1cc(/C=C/C(=O)NC(C)C)ccc1OCc1ccccc1 the results were GALR2 antag 3.5 and GALR2 ag 7.5*.
`CC(=O)Nc1cc(OC(C)=O)c2nonc2c1OC(C)=O` gave GALR2 antag 95.7*, S1P2 blocker 98.2*, MT1-MMP txn act 0.8, GALR2 ag 0.0 and S1P2 agonist 2.2.
For O=C(O)c1oc(C(=O)O)c(C(=O)O)c1C(=O)O the results were Smad3 FoxH1 inh 3.1.
For COC(=O)C1=CN(C(C)C)C=C(C(=O)OC)C1c1cccc(OC)c1 the results were GALR2 antag 2.9, S1P2 blocker -16.8, MT1-MMP txn act 1.2, GALR2 ag 21.1*, S1P2 agonist 12.5 and Smad3 FoxH1 inh 1.1.
N=C(N)C(N=Nc1ccccc1)C(=N)N (centres undefined) was read as Smad3 FoxH1 inh 4.3.
Screening COC(=O)C1(CC(C)C)C=CC[N+]1(C)C (centres undefined) returned MT1-MMP txn act 1.1.
CCOC(=O)/C=c1\s/c(=C\c2ccc(C(F)(F)F)cc2)c(=O)n1CC(=O)NCc1ccco1 was read as GALR2 antag -4.7 and GALR2 ag -0.2.
Screening C=C(CC(=O)O)C(=O)O (tested in a mixture with another compound) returned Smad3 FoxH1 inh 86.6*.
COc1ccc(C2=Nn3c(nnc3C3CCCCC3)SC2)cc1OC was read as GALR2 antag -13.1, S1P2 blocker -88.4, MT1-MMP txn act 0.9, GALR2 ag 1.9, S1P2 agonist 36.4* and Smad3 FoxH1 inh 10.4.
Cc1cc2c(c(=O)n1Cc1cccnc1)C(c1ccccc1)C(C#N)=C(N)O2 (centres undefined) was read as GALR2 antag -6.8, S1P2 blocker 12.8, MT1-MMP txn act 1.2, GALR2 ag -1.9, S1P2 agonist -2.1 and Smad3 FoxH1 inh 1.7.
Screening CCc1ccc(NC(=O)N(Cc2ccco2)C(C)c2cccs2)cc1 (centres undefined) returned GALR2 antag 6.3, S1P2 blocker 9.4, MT1-MMP txn act 1.1, GALR2 ag -1.6, S1P2 agonist 40.9* and Smad3 FoxH1 inh -1.2.
`Nc1ncnc2c1ncn2[C@H]1O[C@@H](CO)[C@H](O)[C@H]1N` gave Smad3 FoxH1 inh -12.2.
Screening COCCCn1c(SCC(=O)Nc2nnc(C)s2)nnc1-c1ccoc1C returned GALR2 antag -9.7, S1P2 blocker 4.5, MT1-MMP txn act 1.2, GALR2 ag -2.7, S1P2 agonist -6.8 and Smad3 FoxH1 inh 8.9.
Screening CN1CCN(CCCNN)CC1 returned Smad3 FoxH1 inh 3.8.
`CON/C=C(\C=Nc1ccc(F)cc1)c1ncc(C(F)(F)F)cc1Cl` gave GALR2 antag -3.5, S1P2 blocker 62.5*, GALR2 ag -2.7 and S1P2 agonist -8.6.
For COCCn1nnnc1CN1CCN2CCCC2C1 (centres undefined) the results were GALR2 antag -4.3, S1P2 blocker 10.4, MT1-MMP txn act 1.2, GALR2 ag -1.2, S1P2 agonist 43.5* and Smad3 FoxH1 inh 1.3.
`Cc1csc(NC(=O)c2ccc(C)c(S(=O)(=O)N3CCCCC3)c2)n1` gave GALR2 antag 2.4, S1P2 blocker -6.1, MT1-MMP txn act 1.2, GALR2 ag -0.1, S1P2 agonist -10.2 and Smad3 FoxH1 inh 11.6.
